Experimental data: the supplement of paper PMC7858590
Values joined by “and” are separate entries in the source; they are usually repeats but may differ in a detail not shown here. Equal values may be shown once. ± gives the standard deviation of the averaged measurements. Whole data set: some 3,800 compounds, median “cell shape (eccentricity) Z-score vs DMSO control” near 1.1, cut for the lowest 2% near -4.7. This is one part of a sample in which the lowest values are shown more often than they occur.

Test system: human monocyte-derived macrophages (M0)
Test: cell shape (eccentricity) Z-score vs DMSO control; higher = more elongated, M2-like morphology
Details: 20 µM; 24 h; macrophage state: M0 (M-CSF)
Method: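 Primary human monocyte-derived macrophages (M-CSF differentiated, pooled from 4 donors, 5000 cells/well in 384-well plates) were treated with each compound at 20 uM for 24 h, then fixed and stained with phalloidin/DAPI and imaged on an Opera Phenix (6 fields, about 1000 cells/well). Cell eccentricity was measured with CellProfiler, and a Z-score (t-test) was computed against 4 DMSO control wells in the same row. Negative values mean round (M1-like) cells and positive values mean elongated (M2-like) cells; the paper's hit cutoffs are Z <= -4 (M1) and Z >= 6 (M2). Scale: negative = round, M1-like.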

SMILES | cell shape (Z-score)
COc1cc(C)c2c(c1C=O)Oc1c(c(C)c(O)c3c1C(O)OC3=O)OC2=O (configuration not stated) | -1.59
CCOC(=O)C1C(=O)C(=O)Nc2ccccc21 (configuration not stated) | 2.09
C[C@@](Cc1ccc(O)c(O)c1)(NN)C(=O)O | 1.55
CC1CC(=O)C2C(O)(C1)CC(O)C13OC21C(=O)c1cccc(O)c1C3O (configuration not stated) | 3.39 ± 2.6
Cc1c(Cl)cccc1Nc1ccccc1C(=O)O | 1.66
C/C=C/C#CC#C[C@@H](O[C@@H]1O[C@H](CO)[C@@H](O)[C@H](O)[C@H]1O)[C@H](O)/C=C/CCCO | -5.71
C[C@@H]1O[C@@H](Oc2ccc(-c3coc4cc(O[C@@H]5O[C@@H](C)[C@H](O)[C@@H](O)[C@H]5O)cc(O)c4c3=O)cc2)[C@H](O)[C@H](O)[C@H]1O | -0.632
CCC[C@H](NC(=O)/C(C#N)=C/c1cccc(Br)n1)c1ccccc1 | -4.73
CC1(C)CCC(C)(C)c2cc([C@@H](O)C(=O)Nc3ccc(C(=O)O)cc3F)ccc21 | 5.37
CC(=O)O[C@H]1CC[C@@]2(C)C(C[C@@H](OC(C)=O)[C@]3(C)C2CC[C@@]2(C)[C@H](c4ccoc4)OC(=O)[C@H]4O[C@]423)C1(C)C (some centres not stated) | -2.07
O=C(Nc1nc2ccc(NC(=O)C34C[C@H]5C[C@@H](C3)C[C@@H](C4)C5)cc2s1)c1ccccc1 | -4.79
COc1ccc2nc(NC(=O)Nc3ccccc3)sc2c1 | 2.21
CC(=O)O[C@@H]1[C@@H](O)[C@H](C)O[C@@H](Oc2c(-c3ccc(O)cc3)oc3cc(O[C@@H]4O[C@@H](C)[C@H](O)[C@@H](O)[C@H]4O)cc(O)c3c2=O)[C@@H]1O | 1.24
C=C(C(=O)O[C@H]1CC=C(C)C[C@H](O)[C@H]2[C@H](C)C(=O)O[C@@H]2/C=C/1C)[C@@H]1CCC(=C)[C@@H]2C[C@H](O[C@@H]3O[C@H](CO[C@H]4OC[C@](O)(CO)[C@H]4O)[C@@H](O)[C@H](O)[C@H]3O)C(=C)[C@@H]2C1 | -4.65
O=C(Nc1ccc([N+](=O)[O-])cc1O)Nc1ccccc1Br | -4.95 ± 7.5
CCC(C)n1ncn(-c2ccc(N3CCN(c4ccc(OC[C@H]5CO[C@](Cn6cncn6)(c6ccc(Cl)cc6Cl)O5)cc4)CC3)cc2)c1=O (some centres not stated) | 0.541
CC1(C)CC[C@]2(C(=O)O[C@@H]3O[C@H](CO)[C@@H](O)[C@H](O)[C@H]3O)CC[C@]3(C)C(=CCC4[C@@]5(C)C[C@@H](O)[C@H](O)[C@](C)(CO)C5CC[C@]43C)C2[C@@H]1O (some centres not stated) | 1.6
CC(C)CC1NC(=O)C2CCCN2C1=O (configuration not stated) | 2.84
COc1cc2c(cc1-c1coc3c4c(ccc3c1=O)OC(C)(C)C=C4)OCO2 | -5.49
CC(C)n1cnc2c(NCc3ccccc3O)nc(NCCCO)nc21 | 3.13
CC(=O)O[C@@H]1CC2C(C)(C)C(=O)CC[C@]2(C)C2CC[C@@]3(C)[C@H](c4ccoc4)OC(=O)C4OC43[C@@]21C (some centres not stated) | -5.48
CS(=O)(=O)c1ccc(-c2nc(-c3ccc(F)cc3)c(-c3ccncc3)[nH]2)cc1 | 1.46
CCN1CCN(c2cc3c(cc2F)c(=O)c(C(=O)O)cn3C2CC2)CC1 | -0.0252
CC1(CO)CC(O)CC2(C)C3=C(CCC12)C(=O)OC3 (configuration not stated) | -1.57
COC(=O)C1=CO[C@@H](O[C@@H]2O[C@H](CO)[C@@H](O)[C@H](O)[C@H]2O)[C@H]2[C@@H]1C=CC21C=C([C@H](C)O)C(=O)O1 (some centres not stated) | 2.96
C=C1[C@@H](C2=CC(=O)OC2)CC[C@@]2(O)[C@@H]1CC1[C@H]2CC[C@@H]2C[C@@H](O[C@H]3O[C@@H](C)[C@@H](O[C@@H]4O[C@H](CO[C@@H]5O[C@H](CO)[C@@H](O)[C@H](O)[C@H]5O)[C@@H](O)[C@H](O)[C@H]4O)[C@H](OC)[C@H]3O)CC[C@]12C (some centres not stated) | -4.99

SMILES | cell shape (Z-score)
CC(=O)OCC(Cc1ccccc1)NC(=O)C(Cc1ccccc1)NC(=O)c1ccccc1 (configuration not stated) | 0.368
CC#CCOC(=O)c1c(C)nc2sc3c(c2c1N)CCC(O)C3 (configuration not stated) | -0.105
O=C(Nc1ccc([N+](=O)[O-])cc1Cl)c1cc(Cl)ccc1O | -4.1 ± 4.2
COc1cc(OC2OC(COC3OCC(O)(CO)C3O)C(O)C(O)C2O)c2c(-c3ccc(O)c(O)c3)cc(=O)oc2c1 (configuration not stated) | -0.273
O=C1c2cccc(O)c2C(=O)c2c(O)cccc21 | 3.05
OCc1ccc(-c2ccc(-c3ccc(CO)s3)o2)s1 | -3.3 and -5.19
CS(=O)c1ccc(-c2nc(-c3ccc(F)cc3)c(-c3ccncc3)[nH]2)cc1 (configuration not stated) | 3.26
C=C1CCC2(C(=O)OC3OC(CO)C(O)C(O)C3O)CCC3(C)C(=CCC4C5(C)CC(O)C(OC6OCC(O)C(O)C6OC6OC(CO)C(O)C(O)C6O)C(C)(CO)C5CCC43C)C2C1 (configuration not stated) | 0.275
COc1ccc(C(=O)CC2(O)C(=O)Nc3c(Cl)ccc(Cl)c32)cc1 (configuration not stated) | -7.6
COC(=O)C1=C(C)NC(C)=C(C(=O)OCCCN2CCC(c3ccccc3)(c3ccccc3)CC2)[C@H]1c1cccc([N+](=O)[O-])c1 | 1.82
COc1cc(C)c(C(=O)O[C@H]2[C@@H](OC(C)=O)[C@H](n3ccc(=O)[nH]c3=O)O[C@@H]2CO)c(OC)c1 | 1.91 ± 0.92
CC(C)N1C[C@@H](C)[C@H](CN(C)Cc2ccc(Oc3ccccc3)cc2)Oc2c(NC(=O)c3ccncc3)cccc2C1=O | 2.27
CC[N+](C)(CC)CC(=O)Nc1c(C)cccc1C | -0.632
CC1(C)CC[C@@]2(C(=O)O[C@@H]3O[C@H](CO)[C@@H](O)[C@H](O)[C@H]3O)C(C1)C1=CCC3[C@@]4(C)CC[C@@H](O[C@@H]5O[C@H](CO)[C@@H](O)[C@H](O)[C@H]5O[C@@H]5O[C@H](CO)[C@@H](O)[C@H](O)[C@H]5O)C(C)(C)C4CC[C@@]3(C)[C@]1(C)C[C@H]2O (some centres not stated) | 0.124 ± 0.97
Nc1ccccc1NC(=O)c1ccc(CNC(=O)OCc2cccnc2)cc1 | -10.6 ± 0.74
c1ccc(-c2n[nH]c3c2oc2ccccc23)cc1 | 0.646
CC1OC(OC2C(O)C(CO)OC(O[C@H]3CC[C@@]4(C)C(CC[C@]5(C)C4CC=C4C6CC(C)(C)CC[C@]6(C(=O)OC6OCC(OC7OCC(O)C(O)C7O)C(O)C6O)CC[C@]45C)C3(C)C)C2O)C(O)C(OC2OCC(O)(CO)C2O)C1O (some centres not stated) | -0.504
CNCCC(Oc1ccccc1OC)c1ccccc1 (configuration not stated) | 1.09
CC(Nc1nc(N2CCCC2)nc2ccccc12)c1ccccc1 (configuration not stated) | -7.72
O=C(CCCN1CCC(O)(c2cccc(C(F)(F)F)c2)CC1)c1ccc(F)cc1 | -0.261
CN1CCN(CCOc2cc(OC3CCOCC3)c3c(Nc4c(Cl)ccc5c4OCO5)ncnc3c2)CC1 | 5.59
O=C(Nc1ccc(C(=O)O)c(O)c1)c1ccccc1 | 1.5
CC(=O)O[C@H]1[C@H](Oc2ccccc2COC(=O)C2(O)C=CCCC2=O)O[C@H](CO)[C@@H](O)[C@@H]1O (some centres not stated) | 1.32
CC1OC(O[C@H]2CC[C@@]3(C)C(CC[C@]4(C)C3CC=C3C5CC(C)(C)CC[C@]5(C(=O)OC5OC(CO)C(OC6OC(CO)C(O)C(O)C6O)C(O)C5O)CC[C@]34C)C2(C)C)C(O)C(O)C1OC1OCC(O)(COC2OCC(O)C(OC3OCC(OC4OCC(O)(CO)C4O)C(O)C3O)C2O)C1O (some centres not stated) | 0.323
Cc1ccccc1NC(=N)Nc1ccccc1C | 2.28
NC(=O)c1ccc(-c2nc(-c3ccc4c(c3)OCCO4)c(-c3ccccn3)[nH]2)cc1 | 4.12

SMILES | cell shape (Z-score)
NC(COCc1ccccc1)C(=O)O (configuration not stated) | 1.15
C#CC1(OCC(O)CN2CCN(c3ccccc3OC)CC2)CCCCC1 (configuration not stated) | -0.311
COc1cc(/C=C/c2cc(O)cc(O[C@@H]3O[C@H](CO)[C@@H](O)[C@H](O)[C@H]3O)c2)ccc1O[C@@H]1O[C@H](CO)[C@@H](O)[C@H](O)[C@H]1O | 2.22
C/C(=C\Cc1c(O[C@@H]2O[C@H](CO)[C@@H](O)[C@H](O)[C@H]2O)ccc2ccc(=O)oc12)CO | 0.962 ± 0.97
O=C(/C=C/c1ccccc1)CC(O)CCc1ccccc1 (configuration not stated) | -0.2
CC1(C)CC[C@]2(C(=O)O[C@@H]3O[C@H](CO[C@@H]4O[C@H](CO)[C@@H](O)[C@H](O)[C@H]4O)[C@@H](O)[C@H](O[C@@H]4O[C@H](CO)[C@@H](O)[C@H](O)[C@H]4O)[C@H]3O)CC[C@]3(C)C(=CCC4[C@@]5(C)CC[C@H](O)[C@@](C)(C(=O)O)C5CC[C@]43C)C2C1 (some centres not stated) | 1.07
C=C1C(=O)O[C@H]2C1CCC(C)=C1C(=O)C=C(C)[C@@H]12 (some centres not stated) | -3.7
CCC[C@@H]1C[C@@H](C(=O)NC(C(C)Cl)C2O[C@H](SC)[C@H](O)[C@@H](O)[C@H]2O)N(C)C1 (some centres not stated) | 3.16
C=C1CCC2C(CC2(C)C)C(=O)CCC1O (configuration not stated) | -1.93
COc1cc(O)c(C(=O)c2c(O)cc(C)cc2O)c(C(=O)O)c1 | 1.14 ± 0.29
COc1ccc(-c2oc3c(CC=C(C)C)c(O[C@@H]4O[C@H](CO)[C@@H](O)[C@H](O)[C@H]4O)cc(O)c3c(=O)c2O[C@@H]2O[C@@H](C)[C@H](O)[C@@H](O)[C@H]2O)cc1 | -2.65
COc1c(-c2coc3cc4c(cc3c2=O)CC(O)C(C)(C)O4)ccc2c1C=CC(C)(C)O2 (configuration not stated) | -0.764
CON=C(C(=O)NC1C(=O)N2C(C(=O)O)=C(CSc3nc(=O)c(=O)[nH]n3C)CSC12)c1csc(N)n1 (configuration not stated) | -0.265
CC(C)=CCC1Cc2c(cc(O)c(C(=O)C(C)C)c2O)OC1(C)C (configuration not stated) | 3.41
CC(=O)Nc1ccc(C(=O)Nc2ccccc2N)cc1 | -3.16 ± 2.7
CC1(C)CCC(CN2CCN(c3ccc(C(=O)NS(=O)(=O)c4ccc(NCC5CCOCC5)c([N+](=O)[O-])c4)c(Oc4cnc5[nH]ccc5c4)c3)CC2)=C(c2ccc(Cl)cc2)C1 | 6.74
CC(C)(C)c1ccc(S(=O)(=O)NCc2ccc(C(=O)Nc3cccnc3)cc2)cc1 | 1.14
COc1ccc(/C=C/C(=O)c2ccc(O)cc2O)cc1 | -5.34
C=C1CC[C@@H]2[C@](C)(CO)[C@H](O)CC[C@@]2(C)[C@@H]1CC(O)C1=CCOC1=O (some centres not stated) | -2.2 ± 3.4
Cc1cc(C(C)(C)CC(C)(C)C)ccc1OCCOCC[N+](C)(C)Cc1ccccc1 | -4.7
CCn1cc(C(=O)O)c(=O)c2cc(F)c(N3CCN(C)CC3)cc21 | -1.21
OC1(c2ccc(Cl)c(C(F)(F)F)c2)CCN(CCCC(c2ccc(F)cc2)c2ccc(F)cc2)CC1 | -6.96
C[C@@H]1O[C@@H](O[C@H]2[C@H](OC(=O)[C@]34CCC(C)(C)C[C@H]3C3=CCC5[C@@]6(C)C[C@H](O)[C@H](O[C@@H]7O[C@H](C(=O)O)[C@@H](O)[C@H](O)[C@H]7O)[C@@](C)(CO)C6[C@H](O)C[C@@]5(C)[C@]3(C)C[C@H]4O)O[C@@H](CO)[C@@H]2O)[C@H](O)[C@H](O)[C@H]1O[C@@H]1OC[C@@H](O)[C@H](O[C@H]2OC[C@](O)(CO)[C@H]2O)[C@H]1O (some centres not stated) | -10.1
Cc1cc(N2CCCCC2)nc2ccccc12 | 0.281
CC1(C)O[C@@H]2CC3C4CCC5=CC(=O)C=C[C@]5(C)[C@@]4(F)[C@@H](O)C[C@]3(C)[C@]2(C(=O)CO)O1 (some centres not stated) | -2.57
